Shown are actives, neighbours in structure and some others; about 13% of the full set was active somewhere.
USP30 block: human USP30 deubiquitinase inhibition. Q70CQ3. purified USP30, Ub-rhodamine cleavage fluorescence. inhibition, % at 25 µM. 5.3% of 47,000 active
USP7 block: inhibitors of human USP7 deubiquitinase; Q93009; purified USP7, Ub-rhodamine cleavage fluorescence; inhibition, % at 20 µM; 0.3% of 47,000 active; AID 1645854
Target sequence (Q93009 whole entry, looked up): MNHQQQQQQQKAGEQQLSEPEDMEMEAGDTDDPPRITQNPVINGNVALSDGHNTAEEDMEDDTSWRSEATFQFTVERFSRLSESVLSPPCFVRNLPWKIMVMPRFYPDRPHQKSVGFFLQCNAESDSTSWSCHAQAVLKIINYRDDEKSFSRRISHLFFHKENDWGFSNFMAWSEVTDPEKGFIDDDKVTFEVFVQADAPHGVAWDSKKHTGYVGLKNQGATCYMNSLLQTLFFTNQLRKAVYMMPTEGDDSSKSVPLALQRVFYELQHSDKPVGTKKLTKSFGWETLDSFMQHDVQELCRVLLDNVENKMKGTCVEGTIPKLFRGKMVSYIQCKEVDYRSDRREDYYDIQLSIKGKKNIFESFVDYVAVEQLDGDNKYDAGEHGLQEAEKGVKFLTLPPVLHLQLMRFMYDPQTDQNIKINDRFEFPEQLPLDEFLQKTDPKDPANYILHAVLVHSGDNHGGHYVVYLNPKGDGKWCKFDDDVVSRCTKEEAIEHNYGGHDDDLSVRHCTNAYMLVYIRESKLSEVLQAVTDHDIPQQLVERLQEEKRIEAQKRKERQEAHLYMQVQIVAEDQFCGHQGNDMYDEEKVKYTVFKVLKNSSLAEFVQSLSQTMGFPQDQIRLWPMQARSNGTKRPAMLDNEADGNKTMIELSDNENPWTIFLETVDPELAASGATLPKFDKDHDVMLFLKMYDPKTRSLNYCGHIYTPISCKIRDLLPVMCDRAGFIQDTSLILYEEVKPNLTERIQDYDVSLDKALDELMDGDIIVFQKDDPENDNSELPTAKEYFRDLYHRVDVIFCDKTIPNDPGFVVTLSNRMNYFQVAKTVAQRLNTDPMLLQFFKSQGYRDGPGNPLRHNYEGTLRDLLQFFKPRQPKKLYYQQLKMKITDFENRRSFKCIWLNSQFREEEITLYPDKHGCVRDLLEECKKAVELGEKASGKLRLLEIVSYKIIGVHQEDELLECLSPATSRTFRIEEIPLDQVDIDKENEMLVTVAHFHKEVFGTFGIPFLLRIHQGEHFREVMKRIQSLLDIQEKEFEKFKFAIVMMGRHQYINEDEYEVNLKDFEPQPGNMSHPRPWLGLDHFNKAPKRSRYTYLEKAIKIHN
USP28 block: blocks human USP28 ubiquitin-rhodamine cleavage | 3% of 47,000 active | purified USP28, Ub-rhodamine cleavage fluorescence, 30 min | Q96RU2 | AID 1645857 | inhibition, % at 25 µM
USP17 block: blocks human USP17 ubiquitin-rhodamine cleavage | A8MUK1 | purified USP17, Ub-rhodamine cleavage fluorescence, 3 h | inhibition, % at 50 µM | 6.5% of 47,000 active | AID 1645855
USP8 inh: human USP8 deubiquitinase inhibition; purified USP8, Ub-rhodamine cleavage fluorescence, 30 min; inhibition, % at 20 µM; 4.2% of 47,000 active
USP10 block: inhibitors of human USP10 deubiquitinase; purified USP10, Ub-rhodamine fluorescence, 60 min; inhibition, % at 20 µM; 1.1% of 47,000 active; AID 1645856
* marks the source's active call; other numbers are inactive results; i = inactive; nt = not tested or not shown. Cut-off read from the data, not from the text of the source: active = inhibition above about 30%; inactive = the rest.

SMILES	USP30 block	USP7 block	USP28 block	USP17 block	USP8 inh	USP10 block
Cc1nc(C2CCCN2C(=O)c2ccccn2)nc2c1CC(=O)N2CCc1ccccc1F (centres undefined)	-320	-13	-60	7	61*	-7
CCc1ccc2nc(N(CCCn3ccnc3)C(=O)c3cccs3)sc2c1	46*	-21	-1	nt	-32	3
CCc1ccc(NC(=O)CSc2nc3nccnc3c(=O)n2Cc2ccc(F)cc2)cc1	-1	7	-9	7	44*	21
O=C(CN1C(=O)COc2ccc(C(=O)N3CCCC3)cc21)NC1CCCCCC1	2	-9	-7	-10	0	0
COc1ccc(C2CN3C(=O)c4ccccc4C3c3[nH]c4ccccc4c32)cc1 (centres undefined)	-46	4	7	5	1	-3
Cc1cc(C)c(NC(=O)Cn2c(SCc3cccc(F)c3)nc3cccnc32)c(C)c1	73*	22	40*	64*	57*	12
CCc1ccc([C@@H]2c3c(C)nn(C)c3NC(=O)[C@H]2NC(=O)c2ccc(OC)c(OC)c2)cc1	-14	0	-5	-12	-19	0
COc1cc2nc(CN3CCN(c4ccc(O)cc4)CC3)[nH]c(=O)c2cc1OC	-48	3	-2	41*	38*	-2
CCOc1ccc(-c2csc3ncn(Cc4c(F)cccc4Cl)c(=O)c23)cc1	nt	nt	nt	-7	-7	-1
COc1cnc(CSc2ccccc2)cc1OCC(=O)Nc1ccc(F)cc1	43*	-44	9	29	8	0
CCn1c(CN2CCCC(c3nc(-c4cccnc4)n[nH]3)C2)nc2ccccc21 (centres undefined)	-20	-1	71*	-42	-170	-4
COc1ccc(NC(=O)CCOc2ccccc2C)cc1S(=O)(=O)Nc1cc(C)ccc1Br	35*	3	25	6	8	25
Cc1cccc(NC(=O)CSc2ncnc3c2sc2nc(CC(C)C)c4c(c23)CCC4)c1	34*	5	9	74*	6	4
O=c1ccc(-c2noc(Cc3cccc(C(F)(F)F)c3)n2)c[nH]1	-158	-20	48*	-28	-161	-4
COc1cnc(CSc2ccccc2)cc1OCC(=O)Nc1ccccc1	-7	-14	-4	-1	-11	3
Cc1sc2ncn3c(=O)n(CC(=O)Nc4ccc(F)c(Cl)c4)nc3c2c1C	16	2	7	53*	-3	-3
Cc1ccc(NC(=O)N2C[C@H]3CN(C(C)C)CC[C@H]32)cc1	i	-55	-172	-106	-64	-8
CCOc1ccccc1C(=O)NCCS(=O)(=O)N1CCN(c2ccccc2)CC1	5	-4	-1	-3	-43	0
COc1ccc(-c2noc(C3(C)CCOCC3)n2)cc1	nt	nt	nt	-3	0	1
COc1ccc(Cn2c(C(=O)O)c(CNCc3ccco3)c3ccccc32)cc1	-40	-6	-1	13	16	3
CC(C)N1CCN(C(=O)CN2CCC3(CCC2=O)NC(=O)c2ccccc2N3)CC1 (centres undefined)	18	7	9	19	32*	1
O=C1CC(c2ccc(C(F)(F)F)cc2)c2c(nc(-c3ccccc3)[nH]c2=O)N1 (centres undefined)	14	15	5	6	65*	2
O=C(CCc1ccccc1)N1CCN(c2nc3c(Cl)cccc3s2)CC1	38*	3	21	26	16	12
Cc1ccc(C(=O)Nc2ncn(CC(=O)Nc3ccccc3F)n2)cc1	9	5	10	0	-21	1
COc1ccc(-c2c(-c3ccc(OCCN4CCOCC4)cc3O)n[nH]c2C)cc1OC	-24	-1	-16	1	55*	-2
SMILES	USP30 block	USP7 block	USP28 block	USP17 block	USP8 inh	USP10 block
FC(F)(F)Oc1ccc(-c2cnc(NCc3ccc(Cl)cc3)nc2)cc1	34*	13	20	25	28	7
COc1cccc(CNC(=O)CCC(=O)N2CCOc3ccccc32)c1OC	-8	-1	-4	-8	0	0
CC(=O)c1ccc(NC(=O)CN(CC(=O)Nc2ccc(C(C)=O)cc2)S(=O)(=O)c2ccc(C)cc2C)cc1	-39	1	-3	32*	-3	-1
CC(=O)CSc1nc(C)nc2c1oc1ccccc12	1	nt	5	29	-3	-2
CSCC[C@H](NC(=O)/C=C/c1ccc(Cl)cc1)c1nnc2ccccn12	-39	-9	-8	-10	-34	-6
Cc1ccc(-n2nnc(C(=O)Nc3ccc(C)c(C)c3)c2C)cc1	27	8	12	19	40*	4
O=C(Nc1ccc(-c2nccs2)cc1)c1ccccc1Cl	-10	2	8	-22	-56	2
Cc1ccc(OCC(=O)Nc2ccc3c(c2)CN(C(=O)c2ccco2)CC3)cc1	43*	-25	50*	51*	33*	17
Cc1nc(N2CCCC2)ncc1-c1cc(=O)[nH]c(N2CCc3ccccc3C2)n1	-28	0	0	78*	6	-1
O=[N+]([O-])c1ccc(N2CCOCC2)nc1N1CCOCC1	28	1	17	4	-33	1
CCc1ccccc1NC(=O)Cn1c(SCc2ccc(F)cc2)nc2cccnc21	57*	22	43*	86*	70*	36*
Cc1c(C(=O)NC2CCCCC2)oc2ccc3c(c12)C(O)CC1(CCCCC1)O3 (centres undefined)	9	9	15	5	-23	6
CCCc1nc(SCC(=O)Nc2ccccc2)c2c(=O)n(C)c(=O)n(C)c2n1	31*	8	12	24	18	9
CCN1CCN(CCNC(=O)c2ccc(N3CCc4ccccc43)s2)CC1	-67	-4	12	1	-17	-1
CC1CCN(C(=O)Cn2cc(SCC(=O)Nc3ccc4c(c3)OCCO4)c3ccccc32)CC1	6	3	38*	0	-55	0
Cc1nc2ccc(NC(=O)c3cn(-c4ccccc4)nc3-c3cccnc3)cc2s1	-115	-6	4	-18	-14	-9
COc1ccc(CC(=O)N2CCC(c3nc(C)ncc3-c3cc(C)no3)CC2)cc1	0	-3	-9	-7	-12	0
O=C1O/C(=C(/C(=O)O)c2ccccc2)C(O)=C1c1ccccc1	-68	-35	9	6	-150	-6
Cc1ccc(S(=O)(=O)N[C@@H](Cc2ccccc2)C(=O)N2CCC(C(=O)NCC(=O)O)CC2)cc1	-5	-7	-6	-1	-1	0

From PubChem BioAssay
